Experimental data taken from PubChem BioAssay.
“And” between values parts separate entries of the source, which are not always exact repeats. Identical values can stand only once. The source made the active and inactive calls.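 How the source made its calls, unless noted: active means thallium flux through the channel raised or lowered by more than 3 SD from vehicle-only wells, actives on both sides; inactive means the rest.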

Legend:
[1] = polyglutamine-triggered caspase-3 activation inhibitors, cell-based (AID 1583); details: polyglutamine-induced caspase-3 activation, cell assay; stronger effect = higher value;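 tested at 10 µM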
[2] = suppressors of polyQ aggregation in yeast, 75Q-TubU reporter (AID 1593); details: Yeast 75Q polyglutamine aggregation reporter
[3] = inhibitors of mitochondrial cytochrome c release, biochemical, purified mitochondria (AID 1603); details: stronger effect = lower value;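 further: mouse liver mitochondria challenged with calcium chloride; signal normalized to the plate average as 100%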
[4] = inhibitors of polyQ protein aggregation (AID 1604); details: polyglutamine-induced protein aggregation inhibition assay; stronger effect = higher value; tested at 2.5 µM
[5] = enhancers of glutamate uptake in motor neurons, MN-1 cell line (AID 1612); details: MN-1 motor neuron cells, stronger effect = higher value;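 further: tested at 1 µM final; 0% = mean of DMSO vehicle wells on each plate; positive means more glutamate uptake than control and negative means less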
[6] = Cy5 fluorescence interference with SSB-bound oligo, artefact control for HCV NS3 helicase inhibitor project, biochemical, NIH Clinical Collection, E. coli SSB (AID 743268; call rule not given here)
[7] = system: Hepatitis C virus NS3 helicase; assay: HCV NS3 helicase inhibitors, primary screen, biochemical, fluorescence polarization, NIH Clinical Collection (AID 743270; call rule not given here); details: NS3 helicase binding to Cy5-dT15 DNA, stronger effect = higher value, concentration not given here
[8] = molecular target: Single-stranded DNA-binding protein (Escherichia coli (strain K12)) (UniProt P0AGE0); assay: E. coli SSB displacement from DNA, counter-screen for HCV NS3 helicase inhibitor project, biochemical, fluorescence polarization, NIH Clinical Collection (AID 743271; in the data active means inhibition above about 28%); details: stronger effect = higher value, concentration not given here
[9] = fluorescence interference in NS3h assay format, artefact control for HCV NS3 helicase inhibitor project, biochemical, NIH Clinical Collection (AID 743272; call rule not given here;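 further: HCV NS3 helicase with a Cy5 labelled single stranded DNA probe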); details: fluorescence interference counterscreen, stronger effect = lower value
[10] = viability rescue of complex I mutant cybrids, primary screen, cell-based, galactose medium, ATP luminescence (AID 1645843;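 active means z-score of at least 1.8 in each of two replicates, scored against plate mean and spread of sample wells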;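 further: positive z means more ATP and so rescue of galactose-driven cybrid death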); details: complex I mutant cybrid cells, 72 h, stronger effect = higher value
F380Y/beta4 = assay: modulators of BK channel variants, profiling panel, selectivity assay, cell-based, U2OS BacMam, thallium flux, beta subunits (AID 1259406); details: at 30 µM;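 further: initial slope of Thallos dye fluorescence rise after thallium is added; log ratio against the mean of 0.3% DMSO vehicle wells on the same plate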
[11] = molecular target: Calcium-activated potassium channel subunit alpha-1 (Homo sapiens) + Leucine-rich repeat-containing protein 26 (Homo sapiens) (UniProt Q12791+Q2I0M4); assay: as above; details: F380Y/Slo1WT/gamma1, at 30 µM
R275C = assay: as above; details: at 30 µM
R275C/beta1 = assay: as above; details: at 30 µM
R275C/beta2Delta = assay: as above; details: at 30 µM
R275C/beta4 = assay: as above; details: at 30 µM
R275C/Slo1WT/beta2 = assay: as above; details: at 30 µM
[12] = LFS_MB_P medulloblastoma growth inhibition, cell-based, chromothripsis tumors, cisplatin or BGB combos (AID 1671449; in the data active means inhibition above about 80%;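 further: cells exposed for 96 hours; 0% = vehicle DMSO and 100% = killing by high DMSO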); details: LFS_MB_P medulloblastoma cells
[13] = HDN33 neuroblastoma growth inhibition, cell-based, chromothripsis tumors, cisplatin or BGB combos (AID 1671450; in the data active means inhibition above about 80%;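 further: cells exposed to compound for four days; 0% = vehicle DMSO and 100% = cell killing by high DMSO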); details: HDN33 neuroblastoma cells, stronger effect = higher value
[14] = HTB85 osteosarcoma cell growth inhibition, synergistic combos for chromothripsis tumors, BGB or cisplatin IC20 combos (AID 1671453; in the data active means inhibition above about 80%;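 further: cells exposed for 96 hours before readout; 0% = vehicle DMSO and 100% = high DMSO killing control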); details: HTB85 osteosarcoma cells, drug combinations, stronger effect = higher value
[15] = at 0.5 µM, stronger effect = higher value
[16] = measured here: combination with BGB IC20, at 0.005 µM
[17] = measured here: combination with BGB IC40, at 0.005 µM
[18] = measured here: combination with BGB IC40, at 0.05 µM
[19] = measured here: combination with cisplatin, at 0.5 µM, stronger effect = higher value
[20] = measured here: combination with cisplatin, at 5 µM, stronger effect = higher value
[21] = measured here: with BGB IC20 combination, at 0.5 µM
[22] = measured here: with cisplatin IC20 combination, at 0.5 µM
[23] = measured here: with BGB IC20, at 0.5 µM
[24] = measured here: with BGB IC20, at 5 µM
[25] = measured here: with cisplatin IC20, at 0.5 µM
[26] = measured here: with cisplatin IC20, at 5 µM

Sequence of Calcium-activated potassium channel subunit alpha-1 (Homo sapiens) + Leucine-rich repeat-containing protein 26 (Homo sapiens) (Q2I0M4 whole entry, looked up, one chain of several): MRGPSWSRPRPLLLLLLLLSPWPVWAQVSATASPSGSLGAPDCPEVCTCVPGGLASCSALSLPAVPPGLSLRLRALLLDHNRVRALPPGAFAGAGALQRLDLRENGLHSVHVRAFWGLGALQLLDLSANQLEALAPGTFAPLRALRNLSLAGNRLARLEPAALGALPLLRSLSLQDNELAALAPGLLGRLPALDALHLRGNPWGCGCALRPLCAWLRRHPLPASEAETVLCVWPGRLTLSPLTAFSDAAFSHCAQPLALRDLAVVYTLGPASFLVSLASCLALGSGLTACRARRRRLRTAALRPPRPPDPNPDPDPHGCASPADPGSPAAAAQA

O=C(O)c1cc(=O)c2c(OCC(O)COc3cccc4oc(C(=O)O)cc(=O)c34)cccc2o1
inhibition [1]: -4.9%
score [2]: 1.69
cytochrome c release ratio [3]: 0.89
inhibition of aggregation [4]: 65.5%
glutamate uptake change [5]: -4.58%
fluorescence ratio [6]: 1.02 (inactive)
inhibition [7]: -2.27% (inactive)
inhibition [8]: 3.34% (inactive)
fluorescence ratio [9]: 1.03 (inactive)
z-score [10]: 0.69 (inactive) and 0.68 (inactive)
log fold change Tl+ flux (F380Y/beta4): -0.0657 (inactive)
log fold change Tl+ flux [11]: -0.0248 (inactive)
log fold change Tl+ flux (R275C): -0.0035 (inactive)
log fold change Tl+ flux (R275C/beta1): -0.0241 (inactive)
log fold change Tl+ flux (R275C/beta2Delta): -0.0325 (inactive)
log fold change Tl+ flux (R275C/beta4): -0.125 (inactive)
log fold change Tl+ flux (R275C/Slo1WT/beta2): 0.015 (inactive)

CS(=O)(=O)OCCCCOS(C)(=O)=O
inhibition [1]: 27.2%
score [2]: 1.46
cytochrome c release ratio [3]: 0.62
inhibition of aggregation [4]: 54%
glutamate uptake change [5]: 14.5%
fluorescence ratio [6]: 1.02 (inactive)
inhibition [7]: -12.3% (inactive)
inhibition [8]: -0.48% (inactive)
fluorescence ratio [9]: 0.92 (inactive)
z-score [10]: 0.925 (inactive)
inhibition [12, 15]: -1.82% (inactive) and -6.92% (inactive)
inhibition [12, 16]: -22.1% and -20.3%
inhibition [12, 17]: -24.6% and 29.3%
inhibition [12, 18]: -40.6% and 3.42%
inhibition [12, 19]: 1.85% and -16.8%
inhibition [12, 20]: -55.6% and 0.647%
inhibition ([13]; BGB combo, at 5 µM): -31.6% and -3.19%
inhibition ([13]; at 0.5 µM): -10.4% (inactive) and -1.57% (inactive)
inhibition ([13]; cisplatin combo, at 5 µM): -3.41% and -6.58%
inhibition [13, 21]: -9.64% and 2.06%
inhibition [13, 22]: -8.9% and -4.87%
inhibition ([13]; single agent, at 5 µM): 0.973% and 14.4%
inhibition ([14]; at 0.5 µM): -4.73% (inactive) and 3.45% (inactive)
inhibition [14, 23]: -9.57% and -1.65%
inhibition [14, 24]: -6.08% and 4.44%
inhibition [14, 25]: -0.002% and 1.89%
inhibition [14, 26]: -32.8% and 17%
inhibition ([14]; single agent, at 5 µM): -0.247% and 3.08%
log fold change Tl+ flux (F380Y/beta4): 0.00072 (inactive)
log fold change Tl+ flux [11]: -0.0136 (inactive)
log fold change Tl+ flux (R275C): 0.0198 (inactive)
log fold change Tl+ flux (R275C/beta1): -0.0312 (inactive)
log fold change Tl+ flux (R275C/beta2Delta): 0.0365 (inactive)
log fold change Tl+ flux (R275C/beta4): -0.0126 (inactive)
log fold change Tl+ flux (R275C/Slo1WT/beta2): 0.0135 (inactive)

CCN(Cc1ccncc1)C(=O)C(CO)c1ccccc1 (centres undefined)
inhibition [1]: 24.2%
score [2]: 1.22
cytochrome c release ratio [3]: 1.14
inhibition of aggregation [4]: 87%
glutamate uptake change [5]: -2.09%
fluorescence ratio [6]: 1.06 (inactive)
inhibition [7]: -2.27% (inactive)
inhibition [8]: -5.05% (inactive)
fluorescence ratio [9]: 1.03 (inactive)
log fold change Tl+ flux (F380Y/beta4): -0.0208 (inactive)
log fold change Tl+ flux [11]: 0.00211 (inactive)
log fold change Tl+ flux (R275C): -0.035 (inactive)
log fold change Tl+ flux (R275C/beta1): 0.0151 (inactive)
log fold change Tl+ flux (R275C/beta2Delta): 0.0198 (inactive)
log fold change Tl+ flux (R275C/beta4): 0.0153 (inactive)
log fold change Tl+ flux (R275C/Slo1WT/beta2): 0.0191 (inactive)

COCCOC(=O)C1=C(C)NC(C)=C(C(=O)OC(C)C)C1c1cccc([N+](=O)[O-])c1 (centres undefined)
fluorescence ratio [6]: 0.87 (inactive)
inhibition [7]: 6.77% (inactive)
inhibition [8]: 15.3% (inactive)
fluorescence ratio [9]: 0.92 (inactive)
log fold change Tl+ flux (F380Y/beta4): -0.126 (active)
log fold change Tl+ flux [11]: 0.0377 (inactive)
log fold change Tl+ flux (R275C): -0.000869 (inactive)
log fold change Tl+ flux (R275C/beta1): -0.0169 (inactive)
log fold change Tl+ flux (R275C/beta2Delta): -0.0566 (inactive)
log fold change Tl+ flux (R275C/beta4): -0.0265 (inactive)
log fold change Tl+ flux (R275C/Slo1WT/beta2): -0.0323 (inactive)

CC1COc2c(N3CCN(C)CC3)c(F)cc3c(=O)c(C(=O)O)cn1c23 (centres undefined)
inhibition [1]: 10.8%
score [2]: 1.04
cytochrome c release ratio [3]: 1.57
inhibition of aggregation [4]: 67.8%
glutamate uptake change [5]: -4.74%
fluorescence ratio [6]: 0.99 (inactive)
inhibition [7]: -2.27% (inactive)
inhibition [8]: 2.57% (inactive)
fluorescence ratio [9]: 0.87 (inactive)
inhibition [12, 15]: -15.2% (inactive) and -4.35% (inactive) and -7.1% (inactive)
inhibition [12, 16]: -17.1% and -18.6% and 40.6%
inhibition [12, 17]: -34.5% and 8.51% and 11.7%
inhibition [12, 18]: -33.9% and 2.31% and 36%
inhibition [12, 19]: -16.9% and 6.16% and -20.4%
inhibition [12, 20]: -20.4% and -8.17% and -11.9%
inhibition ([13]; BGB combo, at 5 µM): -21.1% and 5.47% and 15%
inhibition ([13]; at 0.5 µM): -45.4% (inactive) and 10.2% (inactive) and 8.6% (inactive)
inhibition ([13]; cisplatin combo, at 5 µM): -32.1% and -5.63% and 10.7%
inhibition [13, 21]: -54.6% and 19.4% and 13%
inhibition [13, 22]: -40.5% and 0.068% and 0.136%
inhibition ([13]; single agent, at 5 µM): -44.6% and 1.17% and 11.7%
inhibition ([14]; at 0.5 µM): -45.9% (inactive) and 3.58% (inactive) and -0.61% (inactive)
inhibition [14, 23]: -68.8% and -8.08% and -9.45%
inhibition [14, 24]: -49.9% and 8% and -6.03%
inhibition [14, 25]: -39.2% and 5.61% and -11.8%
inhibition [14, 26]: -30.4% and 7.76% and -5.54%
inhibition ([14]; single agent, at 5 µM): -34.4% and -4.7% and 18.3%
log fold change Tl+ flux (F380Y/beta4): 0.0067 (inactive)
log fold change Tl+ flux [11]: 0.00974 (inactive)
log fold change Tl+ flux (R275C): 0.0249 (inactive)
log fold change Tl+ flux (R275C/beta1): -0.02 (inactive)
log fold change Tl+ flux (R275C/beta2Delta): -0.03 (inactive)
log fold change Tl+ flux (R275C/beta4): 0.0112 (inactive)
log fold change Tl+ flux (R275C/Slo1WT/beta2): 0.0308 (inactive)

NNCCc1ccccc1
inhibition [1]: 3.3%
score [2]: 0.97
cytochrome c release ratio [3]: 1.02
inhibition of aggregation [4]: 15.4%
glutamate uptake change [5]: 2.77%
fluorescence ratio [6]: 0.99 (inactive) and 1.14 (inactive)
inhibition [7]: 1.19% (inactive) and -5.91% (inactive)
inhibition [8]: -0.87% (inactive) and -0.48% (inactive)
fluorescence ratio [9]: 0.96 (inactive) and 1.02 (inactive)
z-score [10]: 0.14 (inactive) and 0.22 (inactive) and 0.6 (inactive)
log fold change Tl+ flux (F380Y/beta4): 0.00368 (inactive)
log fold change Tl+ flux [11]: -0.00263 (inactive)
log fold change Tl+ flux (R275C): -0.025 (inactive)
log fold change Tl+ flux (R275C/beta1): 0.00562 (inactive)
log fold change Tl+ flux (R275C/beta2Delta): -0.0402 (inactive)
log fold change Tl+ flux (R275C/beta4): -0.0112 (inactive)
log fold change Tl+ flux (R275C/Slo1WT/beta2): 0.022 (inactive)

CCCc1nc2c(C)cc(-c3nc4ccccc4n3C)cc2n1Cc1ccc(-c2ccccc2C(=O)O)cc1
fluorescence ratio [6]: 1.02 (inactive)
inhibition [7]: 17% (active)
inhibition [8]: 16.8% (inactive)
fluorescence ratio [9]: 1.04 (inactive)
z-score [10]: 1.57 (inactive) and -0.14 (inactive)
log fold change Tl+ flux (F380Y/beta4): -0.000976 (inactive)
log fold change Tl+ flux [11]: 0.054 (inactive)
log fold change Tl+ flux (R275C): -0.0814 (inactive)
log fold change Tl+ flux (R275C/beta1): -0.0256 (inactive)
log fold change Tl+ flux (R275C/beta2Delta): -0.00129 (inactive)
log fold change Tl+ flux (R275C/beta4): 0.033 (inactive)
log fold change Tl+ flux (R275C/Slo1WT/beta2): 0.0168 (inactive)

NNC(=O)c1ccncc1
inhibition [1]: -15%
score [2]: 1.32
cytochrome c release ratio [3]: 1.2
inhibition of aggregation [4]: 30.1%
glutamate uptake change [5]: -15.1%
fluorescence ratio [6]: 1.01 (inactive)
inhibition [7]: -2.27% (inactive)
inhibition [8]: 3.34% (inactive)
fluorescence ratio [9]: 0.93 (inactive)
z-score [10]: 0.55 (inactive) and 0.315 (inactive)
log fold change Tl+ flux (F380Y/beta4): 0.0513 (inactive)
log fold change Tl+ flux [11]: 0.0222 (inactive)
log fold change Tl+ flux (R275C): 0.00765 (inactive)
log fold change Tl+ flux (R275C/beta1): -0.00353 (inactive)
log fold change Tl+ flux (R275C/beta2Delta): 0.0339 (inactive)
log fold change Tl+ flux (R275C/beta4): 0.0039 (inactive)
log fold change Tl+ flux (R275C/Slo1WT/beta2): -0.0323 (inactive)
